About 3,700 (1%) of roughly 370,000 compounds were called active.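 Rule for the calls: active = activation above the mean over all tested compounds plus 3 SD (cut at about 0.9% in these data); inactive = the rest.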 Many of the other results were omitted from the sample, so actives are more common in it than they were.
tested on: Nuclear hormone receptor DAF-12 (Strongyloides stercoralis); assay: ssDAF-12 driven luciferase reporter activation – cell-based, luminescence, HEK293, GRIP1 co-expression, lit1-tk-luc, primary screen (AID 652126); details: HEK293 ssDAF-12/GRIP1 lit1-tk-luc reporter, at 6.8 µM, stronger effect = higher value;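 note: 0% = DMSO-only wells and 100% = 3 µM delta7-dafachronic acid wells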

SMILES	activation
CN(C)S(=O)(=O)c1cc(C(=O)N2CCC(C(=O)O)(c3ccccc3)CC2)ccc1Cl	-1.1% (inactive)
CO[C@H]([C@H](C)/C=C/N(C)C=O)[C@@H](C)C(=O)CC[C@H](C)[C@H](O)[C@H](C)[C@H]1OC(=O)/C=C/C(C)=C/[C@H](O)[C@H](OC)C[C@@H]2C=CC[C@@H](C[C@H](OC)[C@@]3(CO3)[C@@H](OC)C[C@@H](OC)[C@@H]1C)O2	-0.84% (inactive)
COc1c(O)ccc2c1-c1c3c(cc4c1C(C2)N(C)CC4)OCO3 (stereo not given)	-0.77% (inactive)
COc1ccc(C2C=C(C)Oc3c2c(=O)oc2ccccc32)cc1OC (stereo not given)	-0.69% (inactive)
O=c1c2ccccc2nc(/C=C/c2ccc(F)cc2)n1-c1ccccc1O	-0.65% (inactive)
CCNc1nc2[nH]c(=O)c3c(c2s1)OC(N)=C(C#N)C3c1cccs1 (stereo not given)	-0.98% (inactive)
Cc1ccccc1CCC[C@@H](CC1CCCCC1)CN(C)C(=O)Oc1ccccc1	-1.05% (inactive)
COc1ccc2c(c1)NP(=S)(c1ccccc1)N2 (stereo not given)	1.75% (active)
C[C@]12CCC3C(CC[C@H]4[C@H](O)[C@H](O)CC[C@]34C)C1CC[C@@H]2O (stereo not given in full)	-0.82% (inactive)
Cc1ccc(OC(=O)N(C)C[C@@H]2OCc3cnnn3CCCC(=O)N([C@H](C)CO)C[C@@H]2C)cc1	-0.97% (inactive)
N#CC1=C(N)Oc2c(c(=O)oc3ccccc23)C1c1ccccc1OC(=O)c1cccs1 (stereo not given)	1.09% (active)
Clc1ccc2nc3c(c(-c4ccccc4)c2c1)CNCC3	-0.92% (inactive)
O=C(CSC1c2ccccc2-c2ccccc21)N/N=C/c1ccccc1	-0.76% (inactive)
CCOP(=S)(OCC)C(O)CCCCCn1c(=O)c(F)cn(C2CCCO2)c1=O (stereo not given)	1.73% (active)
c1cncc(CNCCc2c[nH]c3ccccc23)c1	-0.72% (inactive)
COc1ccc(CNCCc2ccc3c(c2)OCO3)c(OC)c1OC	-0.57% (inactive)
CN(C)c1nc(N(C)C)nc(N(C#N)CCCl)n1	-1.19% (inactive)
Cc1cc(C)c2c(c1)NP(=S)(c1ccccc1)N2 (stereo not given)	-0.09% (inactive)
COc1ccc(CNCCc2c[nH]c3ccccc23)cc1OC	1.6% (active)
COP(=O)(Sc1ccccc1)C(Cc1ccccc1)NC(=O)OCc1ccccc1 (stereo not given)	-1.15% (inactive)
